Data on 38 molecules can be found in ChEMBL document CHEMBL3433997, “St. Jude Leishmania screening dataset” (2016).

Where “and” joins values, the source holds several entries; their conditions need not be identical. Equal values may be shown once.

Common to all, as to assay type: functional
In experiment [1] the target is Solute carrier family 2, facilitated glucose transporter member 1 (Homo sapiens) (UniProt P11166). The experiment is described as follows: ST_JUDE_LEISH: Cytotoxicity at 2uM final concentration against transgenic Leishmania Mexicana promastigotes LmGLUT1 that are glucose transport deficient and complemented with the human glucose transporter GLUT1. Activity is measured by DNA content using SYBR green in vitro.
Chain of Solute carrier family 2, facilitated glucose transporter member 1 (Homo sapiens) (P11166 whole entry): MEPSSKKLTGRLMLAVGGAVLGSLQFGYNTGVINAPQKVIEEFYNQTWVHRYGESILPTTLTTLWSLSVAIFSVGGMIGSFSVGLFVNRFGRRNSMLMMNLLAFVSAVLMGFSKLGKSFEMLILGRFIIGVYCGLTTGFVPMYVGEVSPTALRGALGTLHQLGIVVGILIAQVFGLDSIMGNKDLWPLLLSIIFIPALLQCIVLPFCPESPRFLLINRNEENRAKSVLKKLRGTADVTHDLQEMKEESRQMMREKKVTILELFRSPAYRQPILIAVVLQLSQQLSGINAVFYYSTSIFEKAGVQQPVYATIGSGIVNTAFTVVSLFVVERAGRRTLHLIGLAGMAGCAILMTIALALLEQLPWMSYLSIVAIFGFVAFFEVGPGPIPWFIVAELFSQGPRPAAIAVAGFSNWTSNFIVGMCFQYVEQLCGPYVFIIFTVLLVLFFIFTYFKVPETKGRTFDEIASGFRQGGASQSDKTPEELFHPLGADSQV

Experiment [2] deals with Hexose transporter 1 (Plasmodium falciparum) (UniProt O97467). The experiment is described as follows: ST_JUDE_LEISH: Cytotoxicity at 2uM final concentration against transgenic Leishmania Mexicana promastigotes LmPfHT that are glucose transport deficient and complemented with the Plasmodium falciparum hexose transporter. Activity is measured by DNA content using SYBR green in vitro.

Experiment [3] has as its target Glucose transporter (Leishmania mexicana) (UniProt O61059). In words: ST_JUDE_LEISH: Cytotoxicity at 2uM final concentration against transgenic Leishmania Mexicana promastigotes LmGT2 that are glucose transport deficient and complemented with the L. Mexicana glucose transporter 2. Activity is measured by DNA content using SYBR green in vitro.

As a reminder, the inhibition is the drop in the measured response relative to a control, in per cent. In the case of `CCCC(=O)c1cnc2c(I)cccc2c1Nc1ccccc1C`, the values for the inhibition in experiment [1], in experiment [2] and in experiment [3] were 3.51%, 4.24% and 3.57%, respectively.
The corresponding values for `Cn1cncc1C(=O)Nc1cccc(-c2cccc(-c3nc4ccccc4[nH]3)c2)c1` are 4.71%, 4.74% and 5.38%.
Regarding `O=C(Nc1ccc(Cn2ncc(N3CCCNCC3)c(Cl)c2=O)cc1)Nc1ccc(-c2ccccc2)cc1`, the inhibition in experiment [1] was -0.52% and 1.84%; in experiment [2], 0.35% and 2.4%; in experiment [3] it was -4.66% and 1.38%.
`Cc1ccc2c(c1[N+](=O)[O-])N=NCC2Oc1ccccc1` (centres undefined): the values for the inhibition in experiment [1], in experiment [2] and in experiment [3] were 10.8%, 9.1% and 10.6%, respectively.
Regarding `Cc1nc(-c2ccc(-c3ccc(C(=O)Nc4ccc(I)c(OCCN5CCCC5)c4)cc3)c(C)c2)no1`, the values for the inhibition in experiment [1], in experiment [2] and in experiment [3] were 3.85%, 3.48% and 1.38%, respectively.
For `Cc1ccc(NC(=O)c2cccc(C#N)c2)cc1-c1ccc(C(=O)Nc2ccncc2)cc1`, the inhibition is 7.71% in experiment [1], 9.75% in experiment [2] and 4.44% in experiment [3].
Turning to `O=C(N[C@@H](Cc1ccccc1)C(=O)NCCN1CCCCC1)c1ccc(O)c(-c2cccc(C(F)(F)F)c2)c1`, the inhibition in experiment [1] worked out at 2.63%; in experiment [2], 1.38%; in experiment [3] it was 2.46%.
The corresponding values for `CC(=O)Nc1ccccc1OCc1cc2cc(C(=O)N3CCC(N4C(=O)OCc5ccccc54)CC3)ccc2o1` are 4.21%, 2.89% and 4.49%.
The corresponding values for `CN1CCN(c2cc(-c3ccncc3)nc(-c3cccnc3)n2)CC1` are 5.17%, 3.27% and 3%.
The corresponding values for `COc1ccc(CNCc2cccc(-c3ccc(-c4nc5cccc(C)c5[nH]4)cc3)c2)cc1` are 14%, 9.73% and 7.5%.
Turning to `N#Cc1ccc(CN2CCC(Oc3ccc(NC(=O)c4ccsc4)cc3Cl)C2)cc1` (centres undefined), the inhibition in experiment [1] turned out to be 8.19%; in experiment [2], 11.8%; in experiment [3] it was 8.45%.
The corresponding values for `CC(C)C[C@@H](C(=O)N[C@H](C(=O)Nc1nccs1)C(C)(C)C)[C@H](CCC(F)(F)F)N(O)C=O` are 4.27%, 6.41% and 4.07%.
As to `COc1ccc(CNC2CCN(C)CC2)cc1-c1ccc(OC)c(S(=O)(=O)NCc2ccccc2)c1`, the inhibition in experiment [1] was determined as 1.01%; in experiment [2] it was 1.62%; in experiment [3], 0.01%.
The corresponding values for `CCCc1ccc(C(=O)N2C(c3nccs3)C(C(N)=O)CC2(CC(C)C)C(=O)O)cc1` (centres undefined) are 1.38%, 2.07% and 0.37%.
The corresponding values for `CC(C)c1ccc(CN2CCC(CNC(=O)c3cc(-c4cccc(Cl)c4)cs3)C2)cc1` (centres undefined) are 1.24%, 3.19% and -0.24%.
The corresponding values for `CC1(C)CC(=O)c2c(O)cc(OCc3ccncc3)cc2O1` are 2.92%, 0.56% and 0.66%.
For the molecule `CCOc1cc(C(=O)N[C@@H](Cc2ccccc2)[C@H](O)CNCc2cccc(OC)c2)cc(N2CCCCS2(=O)=O)c1`, the results for the inhibition in experiment [1], in experiment [2] and in experiment [3] were 5.4%, 5.25% and 3.08%, respectively.
`OCC1CCN(Cc2cccc(-c3ccc(-c4nc5cc(C(F)(F)F)ccc5[nH]4)cc3)c2)CC1`: the inhibition in experiment [1] amounted to 1.05%; in experiment [2], 0.48%; in experiment [3] it was 1.4%.
The corresponding values for `COc1ccc(Cl)cc1N1CCN(CCCNC(=O)c2ccc(-c3nc4cc(Cl)c(Cl)cc4[nH]3)c(C)c2)CC1` are 1.66%, 0.9% and 1.04%.
As to `CC(C)Cc1c(O)nc(SCCN2CCOCC2)[nH]c1=O`, the inhibition in experiment [1] was -0.96%; in experiment [2] it was 1.54%; in experiment [3] it was -0.43%.
The corresponding values for `CS(=O)(=O)Nc1ccc(-c2ccc3ccnc(N)c3c2)cc1` are 7.57%, 7.12% and 6.67%.
The corresponding values for `N#Cc1ccc2c(c1)CCN(CCC1CCC(NC(=O)c3cc4cccc(Cl)c4[nH]3)CC1)CC2` (centres undefined) are 15.5%, 11.7% and 9.05%.
For `CCN(CC)S(=O)(=O)c1ccc(C(=O)Oc2ccccc2N(Cc2ccc(OC)cc2)C2=NS(=O)(=O)c3ccccc32)cc1`, the inhibition in experiment [1] is 3.69%; in experiment [2] it was 2.22%; in experiment [3] it was 2.59%.
The corresponding values for `O=C(Nc1ccc(CC(=O)N2CCc3cc(Cl)c(N4CCN(C/C=C/c5ccccc5)CC4)cc32)cc1)Nc1cccc([N+](=O)[O-])c1` are 1.73%, 1.25% and 1.93%.
The corresponding values for `COc1ccccc1NC(=O)c1cc(C(=O)c2cc(Cl)ccc2O)cn(-c2ccccc2OC)c1=O` are 5.19%, 5.3% and 4.07%.
In the case of `O=C(/C=C/c1ccc(I)cc1)NCCCCCN1CCC(c2c[nH]c3ccccc23)CC1`, the inhibition was 3.43% in experiment [1], 1.79% in experiment [2] and 2.95% in experiment [3].
Regarding `Cc1cc(N2CCCC2=O)ccc1-c1ccc(C(=O)N2CCC(Oc3cccc(Cl)c3)CC2)cc1`, the inhibition in experiment [1] came to 0.43%; in experiment [2], 1.95%; in experiment [3], 3.87%.
Take `COc1ccc(Cc2cccc(C(C(=O)NCc3cc(Cl)cc(Cl)c3)N3CCN(C)CC3)c2)cc1` (centres undefined): the inhibition is -1.02% in experiment [1], -1.26% in experiment [2] and 0.4% in experiment [3].
Take `Cc1cc(-c2ccc(S(=O)(=O)Nc3cc4c(cc3OC(C)C)CCN(C)CC4)cc2)ccc1Cl`: the inhibition in experiment [1] is -2.82%; in experiment [2] it was -1.99%; in experiment [3], -2.35%.
The corresponding values for `Oc1ccc(CN2CCC(NCc3cccc4ccccc34)CC2)cc1` are 12.4%, 11.6% and 9.93%.
The corresponding values for `Cc1cc(N[C@@H](Cc2ccccc2)C(=O)NCCc2ccccc2)nc(NCCOc2ccccc2)n1` are 5.12%, 5.84% and 2.55%.
The corresponding values for `O=C(Nc1ccc(Cl)cc1C(=O)Nc1ccncc1)c1ccc(Cl)cc1Cl` are 6.71%, 5.88% and 5.53%.
Take `N#Cc1ccc(CN2CCC(Oc3ccc(NC(=O)c4cccs4)cc3)C2)cc1` (centres undefined): the values for the inhibition in experiment [1], in experiment [2] and in experiment [3] were 2.68%, -0.99% and 0.05%, respectively.
Regarding `CC1CN(c2cnn(Cc3cccc(NC(=O)Nc4ccc(F)cc4[N+](=O)[O-])c3)c(=O)c2Cl)CC(C)N1` (centres undefined), the inhibition is -2.05% in experiment [1], 1.66% in experiment [2] and -0.22% in experiment [3].
Take `CO/C(=C\C=C\c1cc2cc(Cl)c(Cl)cc2[nH]1)C(=O)NCCCN1CCN(c2cccc(CCCO)c2)CC1`: the inhibition came out at 6% in experiment [1], 5.32% in experiment [2] and 5.89% in experiment [3].
Consider `O=C(/C=C/c1ccc(-c2ccccc2)cc1)NCCCCCN1CCC(c2c[nH]c3ccccc23)CC1`, for which the inhibition in experiment [1] was 0.3%; in experiment [2] it was 4.35%; in experiment [3], -1.76%.
`COc1ccc(CNc2nc(NCCc3ccccc3)c3cc(OC)c(OC)cc3n2)cc1OC`: the inhibition in experiment [1] worked out at 3.4%; in experiment [2], 3.46%; in experiment [3] it was 2.54%.
The corresponding values for `O=C(Nc1ccc(C(F)(F)F)cc1)c1ccc(S(=O)(=O)NC2CCCN(CC3CCCCC3)C2)cc1` (centres undefined) are 6.6%, 4.53% and 4.45%.
